Data published in PubChem BioAssay AID1159580 (chemical genetic matrix, 2015).
The campaign covered roughly 5,500 compounds. About 2,000 (36%) were called active. Inconclusive results (about 18%) are left out. No stated cut-off is given here; in the data, active means normalized growth mostly below about 0.91 (no sharp cut-off); inconclusive means no clear call, values can overlap the other calls; inactive means mostly above about 0.92. The list shows a part of the results.

Assay: chemical genetic growth profiling, strain panel (AID 1159580);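 further: tested at 20 µM; growth read once vehicle control cultures reached saturation at 30 °C; 1 = growth at the plate median or of vehicle wells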
Settings: S. cerevisiae deletion strains, growth OD

Measured: normalized growth

C[C@]12C[C@H](O)[C@H]3[C@@H](CCC4=CC(=O)CC[C@@]43C)[C@@H]1CC[C@@H]2C(=O)CO
inactive: locus YAL040C, strain CLN3, stronger effect = lower value 1.05 | locus YDR150W, strain NUM1, stronger effect = lower value 1 | locus YDR363W, strain ESC2, stronger effect = lower value 0.999 | locus YER002W, strain NOP16, stronger effect = lower value 1.01 | locus YGR078C, strain PAC10, stronger effect = lower value 1 | locus YNL175C, strain NOP13, stronger effect = lower value 1.02 | locus YNL197C, strain WHI3, stronger effect = lower value 1.02 | locus YNL224C, strain SQS1, stronger effect = lower value 1.02 | locus YOR083W, strain WHI5 (second series), stronger effect = lower value 1.02 | locus YPL241C, strain CIN2, stronger effect = lower value 1
